Experimental data: PubChem BioAssay
Calls of active or inactive are those of the source.

What was measured:
[1] = test system: PRMT1 (protein arginine N-methyltransferase 1); assay: small molecules binding arginine methyltransferase PRMT1 – biochemical, small-molecule microarray, 635 nm fluorescence, primary screen (AID 1088); conditions: higher = more signal;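 also: binding of Prmt1 protein to compounds spotted on small-molecule microarray slides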
[2] = growth effects on S. cerevisiae YJM789 – YJM789 clinical isolate, OD600, 24 h, basal, primary screen (AID 1089); conditions: higher = more signal, called active from +8 up or from −8 down;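 also: growth of clinical yeast isolate S. cerevisiae YJM 789 seeded 1000 cells per well; test concentration not given here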
[3] = S. pombe growth modifiers, basal conditions – strain 972, OD600, 24 h, no modulator, primary screen (AID 1090);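 also: basal condition with compound alone and no growth modifier present; test concentration not given here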; conditions: S. pombe 972 growth, higher = more signal, called active from +8 up or from −8 down
[4] = budding yeast growth modifiers under rapamycin – strain BY4716, OD600, 96 h, primary screen (AID 1091); also: test concentration not given here; conditions: S. cerevisiae BY4716 + rapamycin, higher = more signal, called active from +8 up or from −8 down
[5] = target: Torsin-1A-interacting protein 2 (Homo sapiens) (UniProt Q8NFQ8); assay: small molecules binding lysate-expressed LULL1 – cell lysate, human LULL1 lysate, 635/667 nm fluorescence, primary screen (AID 1092); conditions: small-molecule microarray, hLULL1 lysate binding, 635 nm fluorescence; higher = more signal;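 also: probe is lysate of COS7 cells overexpressing human LULL1; score merges per-feature 667 nm fluorescence with signal-to-noise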
Chain of Torsin-1A-interacting protein 2 (Homo sapiens) (Q8NFQ8 whole entry, looked up): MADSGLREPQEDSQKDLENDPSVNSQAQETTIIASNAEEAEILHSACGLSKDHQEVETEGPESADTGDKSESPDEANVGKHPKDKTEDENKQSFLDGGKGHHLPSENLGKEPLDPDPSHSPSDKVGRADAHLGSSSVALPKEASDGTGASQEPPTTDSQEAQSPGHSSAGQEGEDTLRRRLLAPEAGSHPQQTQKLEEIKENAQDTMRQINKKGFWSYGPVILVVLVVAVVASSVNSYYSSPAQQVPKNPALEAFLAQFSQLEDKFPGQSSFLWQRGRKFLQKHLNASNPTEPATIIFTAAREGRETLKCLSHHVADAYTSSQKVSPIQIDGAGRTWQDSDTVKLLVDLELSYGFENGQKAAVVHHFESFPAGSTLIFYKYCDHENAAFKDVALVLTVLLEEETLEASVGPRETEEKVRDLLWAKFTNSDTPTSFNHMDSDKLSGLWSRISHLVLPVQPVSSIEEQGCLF

[6] = optical density change of DRC41 E. coli – strain DRC41, OD650, 24 h, E. coli filamentation project, primary screen (AID 1093);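 also: MC1000 strain lacking acrAB efflux and sulA so SOS filamentation is blocked; test concentration not given here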; conditions: E. coli DRC41 growth, higher = more signal, called active from +8 up or from −8 down
[7] = probe aLefty2 binding to arrayed compounds – biochemical, biotinylated probe, 635/667 nm fluorescence, primary screen (AID 1094); conditions: small-molecule microarray, higher = more signal;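 also: score merges spot fluorescence near 667 nm with spot signal-to-noise ratio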
[8] = test system: Noggin (protein binding on small-molecule microarray); assay: small molecules binding Noggin protein – biochemical, 635/667 nm fluorescence, primary screen (AID 1095); conditions: 635 nm fluorescence, higher = more signal;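 also: score merges 667 nm feature fluorescence with signal to noise over triplicate slides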
[9] = target: Neurogenic locus notch homolog protein 3 (Homo sapiens) (UniProt Q9UM47); assay: small molecules binding NOTCH3 protein – biochemical, 635/667 nm fluorescence, primary screen (AID 1096); conditions: small-molecule microarray, 635 nm fluorescence, higher = more signal
Chain of Neurogenic locus notch homolog protein 3 (Homo sapiens) (Q9UM47 whole entry, looked up): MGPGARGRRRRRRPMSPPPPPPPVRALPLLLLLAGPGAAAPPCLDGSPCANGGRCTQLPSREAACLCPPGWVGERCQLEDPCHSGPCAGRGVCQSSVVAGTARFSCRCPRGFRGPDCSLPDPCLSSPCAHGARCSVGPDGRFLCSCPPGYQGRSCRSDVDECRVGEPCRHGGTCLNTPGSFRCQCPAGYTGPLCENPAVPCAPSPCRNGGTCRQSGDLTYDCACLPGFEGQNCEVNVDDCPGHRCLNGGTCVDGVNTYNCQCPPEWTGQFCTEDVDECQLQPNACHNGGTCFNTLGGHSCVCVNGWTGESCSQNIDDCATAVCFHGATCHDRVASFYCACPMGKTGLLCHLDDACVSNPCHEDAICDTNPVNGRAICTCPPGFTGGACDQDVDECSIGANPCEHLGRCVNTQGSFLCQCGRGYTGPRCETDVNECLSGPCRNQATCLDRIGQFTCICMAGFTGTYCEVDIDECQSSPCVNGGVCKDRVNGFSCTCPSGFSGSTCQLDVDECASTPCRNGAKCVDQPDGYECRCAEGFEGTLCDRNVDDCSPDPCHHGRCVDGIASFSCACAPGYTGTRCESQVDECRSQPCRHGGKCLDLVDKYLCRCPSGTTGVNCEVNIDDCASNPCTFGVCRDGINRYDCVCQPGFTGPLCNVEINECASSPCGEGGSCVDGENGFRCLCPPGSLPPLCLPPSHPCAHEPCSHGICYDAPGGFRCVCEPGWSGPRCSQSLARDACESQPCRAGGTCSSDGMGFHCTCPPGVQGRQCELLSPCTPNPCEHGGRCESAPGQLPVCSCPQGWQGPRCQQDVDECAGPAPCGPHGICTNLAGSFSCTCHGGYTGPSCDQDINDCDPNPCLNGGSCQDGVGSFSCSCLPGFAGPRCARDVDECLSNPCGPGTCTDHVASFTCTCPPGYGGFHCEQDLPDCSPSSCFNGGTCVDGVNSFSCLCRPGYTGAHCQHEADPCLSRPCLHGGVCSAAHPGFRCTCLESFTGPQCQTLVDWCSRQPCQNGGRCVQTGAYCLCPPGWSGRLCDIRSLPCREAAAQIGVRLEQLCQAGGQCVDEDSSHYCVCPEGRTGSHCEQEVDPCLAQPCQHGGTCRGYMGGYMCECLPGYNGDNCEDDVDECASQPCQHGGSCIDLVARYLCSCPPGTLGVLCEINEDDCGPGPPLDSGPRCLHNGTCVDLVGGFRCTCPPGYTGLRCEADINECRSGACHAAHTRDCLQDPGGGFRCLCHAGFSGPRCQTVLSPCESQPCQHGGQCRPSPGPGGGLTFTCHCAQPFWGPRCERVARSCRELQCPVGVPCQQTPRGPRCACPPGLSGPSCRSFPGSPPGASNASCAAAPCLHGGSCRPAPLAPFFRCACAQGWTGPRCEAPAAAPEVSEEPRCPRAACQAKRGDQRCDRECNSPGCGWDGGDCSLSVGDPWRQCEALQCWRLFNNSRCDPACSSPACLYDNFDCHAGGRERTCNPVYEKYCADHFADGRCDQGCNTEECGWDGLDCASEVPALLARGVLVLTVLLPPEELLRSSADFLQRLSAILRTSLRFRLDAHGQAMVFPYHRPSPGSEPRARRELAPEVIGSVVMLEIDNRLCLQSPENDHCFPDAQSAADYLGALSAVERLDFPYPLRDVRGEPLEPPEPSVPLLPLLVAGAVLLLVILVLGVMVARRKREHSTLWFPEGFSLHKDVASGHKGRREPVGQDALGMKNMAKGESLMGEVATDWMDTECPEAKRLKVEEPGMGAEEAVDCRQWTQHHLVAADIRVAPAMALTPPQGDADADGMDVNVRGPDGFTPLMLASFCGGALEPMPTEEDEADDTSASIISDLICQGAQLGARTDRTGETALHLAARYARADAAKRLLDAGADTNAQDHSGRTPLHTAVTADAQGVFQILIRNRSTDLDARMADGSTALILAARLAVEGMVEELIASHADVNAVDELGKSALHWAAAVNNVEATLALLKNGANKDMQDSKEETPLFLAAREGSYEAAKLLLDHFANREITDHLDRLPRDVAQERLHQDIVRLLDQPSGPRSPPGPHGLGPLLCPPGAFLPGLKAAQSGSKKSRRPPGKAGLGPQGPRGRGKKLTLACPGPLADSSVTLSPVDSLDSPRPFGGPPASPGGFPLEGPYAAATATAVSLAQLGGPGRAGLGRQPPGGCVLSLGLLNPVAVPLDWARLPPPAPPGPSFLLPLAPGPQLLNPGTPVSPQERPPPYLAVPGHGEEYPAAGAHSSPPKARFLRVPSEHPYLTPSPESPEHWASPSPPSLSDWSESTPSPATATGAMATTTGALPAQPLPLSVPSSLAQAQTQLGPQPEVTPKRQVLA

[10] = probe aEGFR binding to arrayed compounds – biochemical, biotinylated probe, 635/667 nm fluorescence, primary screen (AID 1097); conditions: small-molecule microarray, higher = more signal;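 also: probe is a biotinylated anti-EGFR antibody binding compounds printed on slides; score combines fluorescence near 667 nm and signal to noise of each spot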

Row | SMILES | composite z-score [1] | z-score [2] | z-score [3] | z-score [4] | composite z-score [5] | z-score [6] | composite z-score [7] | composite z-score [8] | composite z-score [9] | composite z-score [10]
1 | CC(=O)OC[C@H]1O[C@H](CCON=C(C)CCC(=O)OC[C@H]2O[C@H](C#Cc3ccccc3)C=C[C@@H]2Oc2ccc(C)cc2)C=C[C@@H]1OC(C)=O | 0.269 | -0.465 (inactive) | -0.0797 (inactive) | -0.579 (inactive) | 0.719 | 0.554 (inactive) | -0.181 | 0.465 | -0.0894 | 0.0567
2 | O=C1C[C@@H](O)[C@@H](O)[C@@H]2[C@@H]3C(=O)N(c4cccc(Oc5ccccc5)c4)C(=O)[C@@H]3CC[C@@H]12 | 0.766 | -0.336 (inactive) | -0.444 (inactive) | -0.622 (inactive) | 1.42 | 0.185 (inactive) | -0.177 | 0.468 | 1.09 | 0.126
3 | COCC(=C=CC[C@@H](O)c1ccccc1OCCO)CCO | 0.68 | 0.621 (inactive) | 0.0008 (inactive) | 0.199 (inactive) | 2.36 | 0.71 (inactive) | 0.0378 | 0.436 | 0.442 | -0.0332
4 | CN1C(=O)[C@@]2(CCC(=O)OC(C)(C)C)N=C(c3ccc(OCCCO)cc3)O[C@H]2c2ccccc21 | 1.54 | -1.08 (inactive) | -2.19 (inactive) | 0.0793 (inactive) | 2.82 | 1.43 (inactive) | 0.0112 | 0.747 | 0.736 | -0.168
5 | CC1CC/C=C\[C@H]2OC34C=CCN(Cn5nnc6ccccc65)C(=O)[C@H]3N(CCO)C(=O)[C@@H]4C2C(=O)O1 (stereo not given in full) | 0.754 | -1.71 (inactive) | -1.64 (inactive) | -1.99 (inactive) | 3.32 | 2.92 (inactive) | -0.0819 | -1.08 | -0.695 | -0.424
6 | C#CCCCON=C1C[C@@H](O)[C@@H](O)[C@@H]2[C@@H]3C(=O)N(CCC(=O)OCC)C(=O)[C@@H]3CC[C@@H]12 | -0.683 | -0.969 (inactive) | 0.068 (inactive) | -0.664 (inactive) | 0.654 | 0.827 (inactive) | 0.706 | -1.1 | -1.01 | -0.152
7 | CCN1C(=O)[C@H]2[C@H]3[C@H](O)[C@H](O)CC(=NOC[C@@H](C)[C@H](OCc4ccccc4)C(C)C)[C@@H]3CC[C@H]2C1=O | 0.607 | -1.05 (inactive) | -4.13 (inactive) | -0.673 (inactive) | 0.8 | 0.568 (inactive) | -0.145 | 0.355 | 0.457 | -0.0936
8 | CO[C@@H]1COC(=O)[C@@H]2CCCN2C(=O)[C@@H](C)COC(=O)[C@H](COCc2ccccc2)NC(=O)CC=C[C@H]1C | 0.705 | 0.953 (inactive) | 0.263 (inactive) | 0.458 (inactive) | 0.445 | -1.99 (inactive) | -0.236 | 0.529 | 0.554 | -0.198
9 | C[C@H](c1ccccc1)N1C(=O)[C@H]2[C@@H]3C(=CC[C@H]2C1=O)C(=O)[C@H]1O[C@H]1[C@H]3O | -0.511 | 0.389 (inactive) | -1.84 (inactive) | 0.292 (inactive) | -0.597 | -0.295 (inactive) | -0.0305 | 0.447 | 0.172 | -0.138
10 | COc1cccc([C@H]2Oc3ccc(OC)cc3C(=NO[C@H](C)c3cn([C@@H]4COC[C@H]4O)nn3)[C@@H]2O)c1 | -0.499 | 0.0141 (inactive) | 0.874 (inactive) | 0.467 (inactive) | -0.077 | -0.398 (inactive) | -0.126 | -0.427 | -1.34 | -0.267
11 | CO[C@@H]1COC(=O)CCC[C@@H](C)[C@H](OC)COC(=O)CCC[C@H]1C | 0.408 | 0.376 (inactive) | 0.852 (inactive) | 0.294 (inactive) | -0.431 | -0.0526 (inactive) | -0.234 | 0.6 | 0.636 | -0.0967
12 | CC(C)CN1CCc2nc(-c3ccccc3)c3c(c2CC1)CO[C@@H](C)C3 | -0.36 | 0.175 (inactive) | -0.327 (inactive) | -0.378 (inactive) | -0.39 | 0.102 (inactive) | 0.061 | 0.364 | 0.0668 | 0.0657
13 | Cc1cc2c(nc1C)CCCN2CC(O)CN1CCN(C)CC1 (stereo not given) | 1.25 | -0.525 (inactive) | 0.277 (inactive) | -0.856 (inactive) | 0.9 | -0.384 (inactive) | -0.294 | 0.578 | 0.915 | -0.169
14 | CO[C@@H]1COC(=O)CC=C[C@@H](C)[C@@H]2C=C[C@H](O)[C@@H](COC(=O)CCC[C@H]1C)O2 | 1.43 | -0.199 (inactive) | 0.498 (inactive) | -0.181 (inactive) | -1.78 | 0.206 (inactive) | -0.075 | 1.65 | -0.076 | -0.15
15 | Cc1ccc(F)cc1S(=O)(=O)N[C@@H]1CCN(Cc2ccc(CC(C)C)cc2)C1 | 0.446 | -25.8 (active) | -21.4 (active) | -4.49 (inactive) | 1.59 | -19.5 (active) | -0.192 | -0.0204 | -0.734 | -0.17
16 | CC(C)C[C@@H]1NC(=O)[C@H]2C[C@@H](C(=O)O)[C@@H](c3ccc(O)cc3)N2C1=O | 0.879 | 0.634 (inactive) | -0.213 (inactive) | 1.83 (inactive) | 1.15 | 0.831 (inactive) | 0.449 | 0.4 | 0.436 | 0.0577
17 | COC(=O)c1c(CC[C@@H](CO)NC(=O)N[C@H](Cc2ccccc2)Cn2cc(-c3ccccc3N)nn2)oc(C(C)=O)c1C(=O)OC | 1.19 | -0.231 (inactive) | -1.15 (inactive) | 0.2 (inactive) | 1.05 | 0.382 (inactive) | 0.323 | 0.173 | 0.492 | 0.195
18 | CCCC[C@H]1OB(O)C[C@H]2C1=C(C)C[C@H]1C(=O)N(C)C(=O)[C@H]12 | 0.95 | -0.334 (inactive) | -0.698 (inactive) | -0.762 (inactive) | 1.2 | -0.889 (inactive) | -0.166 | 0.622 | 0.959 | -0.12
19 | CCCNC(=O)[C@@H]1c2ccccc2C(=O)N(Cc2ccccc2Cl)[C@H]1c1ccc(CO)cc1 | 1.55 | -0.0545 (inactive) | -0.64 (inactive) | 0.152 (inactive) | 2.47 | 2.2 (inactive) | 0.102 | 0.751 | 1.05 | 0.116
20 | CO[C@@H]1COC(=O)CC=C[C@@H](C)[C@@H]2C=C[C@H](O)[C@@H](COC(=O)[C@H](C)NC(=O)CC=C[C@H]1C)O2 | 1.54 | -0.653 (inactive) | -0.465 (inactive) | -1.36 (inactive) | -0.75 | 0.0967 (inactive) | -0.212 | 1.42 | 0.868 | 0.0231
21 | CC(C)(C)N1C(=O)[C@H]2[C@H]3[C@H](O)[C@H](O)CC(=NO[C@@H]4O[C@H](CO)[C@@H](O)[C@H](O)[C@H]4O)[C@@H]3CC[C@H]2C1=O | 1.49 | -0.233 (inactive) | -0.113 (inactive) | -1.47 (inactive) | 1.97 | 0.637 (inactive) | -0.217 | 0.564 | 0.794 | -0.0229
22 | O=C1[C@H]2[C@H]3[C@H](O)[C@H](O)CC(=NO[C@@H]4O[C@H](CO)[C@@H](O)[C@H](O)[C@H]4O)[C@@H]3CC[C@H]2C(=O)N1Cc1ccccc1 | 0.346 | -0.3 (inactive) | -0.13 (inactive) | -0.556 (inactive) | 0.218 | 0.0628 (inactive) | -0.103 | 0.574 | 0.433 | 0.0673
23 | CC(CCN1CCc2nc(-c3ccccc3)c(-c3ccccc3)cc2C1)=NO[C@H](C)c1cn([C@@H]2COC[C@H]2O)nn1 | 1.49 | -0.0653 (inactive) | -1.35 (inactive) | -4.33 (inactive) | 2.03 | 0.364 (inactive) | 0.0218 | 0.224 | 0.299 | -0.137
24 | CO[C@H]1O[C@H](CO)[C@@H](OC(=O)Nc2ccc3c(c2)OCO3)[C@H](OC(=O)Nc2ccccc2-c2ccccc2)[C@@H]1OC(=O)Nc1ccccc1-c1ccccc1 | 1.54 | 2.12 (inactive) | 1.8 (inactive) | 0.91 (inactive) | 3.27 | 0.39 (inactive) | 0.0427 | 0.943 | 1.07 | -0.0179
25 | CN(C)CCCNC(=O)[C@@H]1c2ccccc2C(=O)N(Cc2cc(F)cc(C(F)(F)F)c2)[C@H]1c1ccc(CO)cc1 | 1.56 | -0.414 (inactive) | -0.627 (inactive) | -0.917 (inactive) | 2.93 | -0.66 (inactive) | -0.166 | -0.0315 | -1.2 | -0.174
26 | C=CC[C@@H]1C=C[C@H](ON=Cc2ccc(C(=O)N3[C@H](c4ccc(C)cc4)[C@@H](C)CC[C@H]3C(=O)OC)cc2)[C@@H](CO)O1 | 0.537 | -1.33 (inactive) | -0.119 (inactive) | -0.733 (inactive) | 0.531 | 1.35 (inactive) | -0.0741 | 0.709 | 0.162 | -0.0223
27 | C=CCOC(=O)[C@H]1[C@@H]2C(=O)O[C@@H](c3ccccc3)[C@@H](c3ccccc3)N2[C@@H](c2ccc(OCCOC(=O)[C@H]3C[C@H]4C(=O)N[C@@H](Cc5ccccc5)C(=O)N4[C@H]3c3ccc(O)cc3)cc2)[C@]12C(=O)Nc1ccccc12 | 1.55 | 1.44 (inactive) | 1.14 (inactive) | 4.4 (inactive) | 2.4 | 1.37 (inactive) | -0.0174 | 1.6 | 1.06 | 0.0499
28 | CCCCCN1CC=CC23O[C@@H]4C=CCOC(=O)[C@@H]4[C@H]2C(=O)N(CCCCCCO)[C@@H]3C1=O (stereo not given in full) | -0.0856 | -0.44 (inactive) | -0.183 (inactive) | -0.291 (inactive) | 0.865 | 0.0293 (inactive) | -0.0436 | -1.38 | -0.973 | -0.254
29 | CO[C@H]1O[C@H](CO)[C@@H](OC(=O)Nc2ccc(C#N)cc2)[C@H](OC(=O)c2cc3ccccc3[nH]2)[C@H]1OC(=O)c1cc2ccccc2[nH]1 | 1.3 | -2.49 (inactive) | -1.17 (inactive) | 0.507 (inactive) | 1.77 | 3.01 (inactive) | 0.0261 | 1.02 | 0.695 | -0.0238
